DT40 TDP1 CPT = growth inhibition of DT40 Tdp1-/-;hTDP1 cells with camptothecin (screen for TDP1 inhibitors); AID 686979; 420,000 compounds, 12% hits; Potency, µM (doses to about 46.2 µM), hits mostly inhibitors; chicken DT40 Tdp1-/-;hTDP1 cells + 20 nM CPT, ATP luminescence, 48 h; further: nearly all actives have a fitted effect of over 55% in size
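Chicken DT40 Tdp1-/- cells stably complemented with human TDP1 were seeded at 400 cells/well in medium containing 20 nM camptothecin, exposed to pin-transferred compounds, and grown at 37 °C for at least 48 hr. Viability was read as ATP luminescence.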
TGFb SMAD3 inh = TGF-b pathway inhibition; Potency, µM (top dose mostly 46.1 µM), usual class: inhibitors; 410,000 compounds, 1.2% hits; HepG2 CAGA-GFP TGF-b/SMAD3 reporter, GFP fluorescence, 18 h; TGF-beta stimulated, 500 pg/mL final; further: nearly all actives have a fitted effect of over 65% in size
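Inhibition was scored as loss of TGF-beta-induced (500 pg/mL final, 18 hours, 37 degrees C) GFP in HEPG2 cells carrying a CAGA-GFP reporter, in DMEM with 1% FBS. Well GFP was summed per cell; Activity was normalised to unstimulated and stimulated DMSO wells, then concentration-response fitting.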
ATXN2 expr inh = inhibitors of ATXN2 expression | 360,000 compounds, 0.72% hits | Potency, µM (highest dose often 57 µM), hits mostly inhibitors | AID 1745845 | HEK-293 ATXN2-luciferase reporter, luminescence, 24 h; further: nearly all actives have a fitted effect of over 55% in size
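qHTS (up to 57 uM final) was run with 24 h compound exposure of reporter cells at 37 °C. Each well was multiplexed: SteadyGlo luminescence measured ATXN2-luciferase expression after a fluorogenic Gly-Phe-AFC viability readout (25 uM final).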
DT40 TDP1 no CPT = qHTS for Inhibitors of human tyrosyl-DNA phosphodiesterase 1 (TDP1): qHTS in cells in absence of CPT; AID 686978, 2013; 420,000 compounds, 15% hits; Potency, µM (titrated, usually from 46.2 µM), hits mostly inhibitors; DT40 Tdp1-/- hTDP1 cells, no CPT, ATP luminescence, 48 h; further: nearly all actives have a fitted effect of over 55% in size
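DT40 Tdp1-/-;hTDP1 cells, no CPT (DMSO vehicle only), 400 cells/well; compounds pin-transferred; ≥48 hr, 37 °C; CellTiter-Glo 30 min RT dark, luminescence read.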
S2 tox = viability counter-screen for ATXN expression inhibitors | S2 cells (HEK-293 line with an ATXN2-luciferase reporter) viability, CellTiter-Fluor protease fluorescence, 24 h | Potency, µM (doses to about 56.7 µM), most hits filed as cytotoxic | 400,000 compounds, 0.49% hits | AID 651635; further: nearly all actives have a fitted effect of over 40% in size
HepG2 tox = kills HepG2 cells in TGF-b inhibitor counter-screen. HepG2 CAGA-GFP viability, ATP luminescence, 18 h. Potency, µM (highest dose often 46.1 µM), most hits filed as cytotoxic. 410,000 compounds, 0.76% hits. AID 588856
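HepG2 CAGA-GFP cells (1000/well, DMEM with 1% FBS) received compound, then TGF-beta at 500 pg/mL final, and were incubated 18 hours at 37 degrees C. Viability was read by CellTiter-Glo luminescence. Media-only wells were set as complete cell-killing and DMSO as no toxicity.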
A number is an active result; 0 = inactive; ? = inconclusive; - = no result given; ! = repeats disagree; [ ] = remark or other dose. Compounds with a hit are over-represented: about 17% of the library has one in this group of screens. The call rests on the fitted dose curve; in most records, active means well fitted curve in the direction sought with a large enough effect; inconclusive means small, poorly fitted or top-dose-only effect, or another doubt; inactive means no such curve, though single readings can be large; an effect the other way counts as inactive or inconclusive.

SMILES	DT40 TDP1 CPT	TGFb SMAD3 inh	ATXN2 expr inh	DT40 TDP1 no CPT	S2 tox	HepG2 tox
CCOC(=O)C1=C(CSc2nc(CC)c(C)cc2C#N)OC(N)=C(C#N)C1c1ccccc1 (centres undefined)	3.26µM	0	0	23.1µM	0	0
CCOC(=O)N1CCN(C(=O)CSc2nc3c(cnn3-c3ccccc3)c(=O)[nH]2)CC1	?	0	0	23µM	0	0
CC1=C(N2CCCCC2)CCC1=O	0	0	0	0	0	0
CCN(CC)S(=O)(=O)c1cccc(NC(=O)CN2C(=O)c3ccc([N+](=O)[O-])cc3C2=O)c1	0	0	0	0	0	0
CN(c1ccc(C(=O)N2CCOCC2)cc1[N+](=O)[O-])C1CCCCC1	?	0	0	?	0	0
Cc1ccc(-c2cc(C(=O)N/N=C/c3ccc([N+](=O)[O-])o3)c3ccccc3n2)o1	18µM	14µM	0	13µM	0	11µM
COc1ccc(NC(=S)N(CCN(C)C)C(C)c2ccco2)cc1Cl (centres undefined)	0	0	0	16µM	0	0
COCC1CCN(C(=O)c2cc(COc3ccccc3SC)on2)C1 (centres undefined)	?	0	0	0	0	0
c1ccc2sc(Nc3nc4cc5c(cc4s3)OCO5)nc2c1	23µM	0	0	?	0	0
CCCCCCC(=O)N1C/C=C\C(c2ccc(OC)cc2)N(Cc2ccc(F)cc2)C(=O)C1 (centres undefined)	?	?	0	23.1µM	0	0
CCCCN(CCC(=O)O)c1ccc(/C=C/c2ccnc3ccccc23)cc1	5.62µM	?	-	15.8µM	-	5.62µM
CC(C)CC1(C(=O)NCc2cc(F)cc(C(F)(F)F)c2)C=CCN1C(=O)c1ccccc1 (centres undefined)	?	?	0	29.1µM	0	0
CN1CCN(c2ncc(-c3cc(Cl)cc(Cl)c3Cl)c(N)n2)CC1	-	-	0	-	-	-
COC(=O)c1cc(NC(=O)c2ccc(Cn3cc(Cl)cn3)o2)cc(C(=O)OC)c1	?	0	?	0	20µM	0
CC1CN(CC(=O)Nc2cc(S(=O)(=O)N3CCCC3)ccc2Cl)CC(C)O1 (centres undefined)	0	0	-	?	0	0
O=C(CCn1cnc2onc(-c3ccc(F)cc3)c2c1=O)Nc1cccc(C(F)(F)F)c1	16.4µM	?	?	16.4µM	-	0
CC(C(=O)Nc1ccccc1-c1ccccc1)N1CCN(Cc2ccccc2)CC1 (centres undefined)	?	?	0	?	0	0
Cc1cccc(CCN(CC(=O)NC2CCCCC2)C(=O)c2csnn2)c1	0	0	0[11.3 µM]	0	0	0
COc1ccc(N(C(=O)COc2ccc(F)cc2)S(=O)(=O)c2ccc(C)cc2)cc1	0	0	0	0	0	0
O=C(NCc1ccc(Cl)cc1)c1ccc(-c2ccc(F)c(F)c2)c2ccoc12	?	0	0	?	0	0
COCCCNCC1C(Oc2ccc(Cl)cc2)C(=O)N1c1ccccc1C (centres undefined)	?	0	0	16.4µM	0	0
CCOC(=O)CSC1=C(C#N)C(=O)NC(c2ccc(OC)cc2)S1 (centres undefined)	14.6µM	0	0	14.6µM	0	0
N#Cc1cccc(-c2cc(NCc3cccnc3)ncn2)c1	0	-	-	0	-	-
COc1ccc(/C=N/n2cncn2)cc1Cn1nc(C)c([N+](=O)[O-])c1C	0	0	0	0	0	0
COc1ccc(C(=O)CCN2CCC(C)CC2)cc1	13µM	?	0	12µM	0	0
SMILES	DT40 TDP1 CPT	TGFb SMAD3 inh	ATXN2 expr inh	DT40 TDP1 no CPT	S2 tox	HepG2 tox
COc1ccccc1Cc1c(-c2ccc(OC)c(OC)c2)nc2ccc(Cl)cn12	?	?	?	?	-	0
CCOC(=O)c1c(C)oc2ncnc(NCCc3ccccc3)c12	20.6µM	?	0	23.1µM	0	0
COc1ccc(NC(=O)c2ccc(-c3ccc(-c4noc(C)n4)cc3C)cc2)cc1N1CCN(C)CC1	2.6µM	18µM	?	2.1µM	-	11µM!
CCCCc1nc(NCCN2CCOCC2)c(C#N)c2c1COC(C)(C)C2	0	0	0	?	0	0
COc1ccc(C(=O)CCc2ccccc2)c(O)c1	0	0	0	0	0	0
CCOC(=O)c1cc(C)n(CC2CCC(C(=O)Nc3ccc(C(=O)OC)cc3)CC2)c1C (centres undefined)	23µM	?	-	18µM	-	0
OC(Cn1cncn1)(c1ccccc1)c1ccccc1	0	0	0	0	0	0
O=C(CN1C(=O)CSc2ccc(S(=O)(=O)N3CCCC3)cc21)NCc1ccc(F)cc1Cl	0	0	0	0	0	0
COc1cccc(C(=O)N2CCc3cc(OC)c(OC)cc3C2COc2ccc3c(C)cc(=O)oc3c2)c1 (centres undefined)	?	0	0	10µM	?	0
COc1ccccc1CNC(=O)Cn1nc(C(F)(F)F)cc1C	0	0	0	0	0	0
Cc1nn(C)cc1/C=N/NC(=S)Nc1ccc(Cl)cc1Cl	0.52µM	0	0	?	0	0
CCCN1Cc2cccc(C(=O)NCCc3cccc(C)c3)c2C1=O	?	0	-	?	0	0
O=C1C2CCCN2C(=S)N1c1ccccc1 (centres undefined)	0	0	0	0	0	0
c1coc(-c2nc3n(n2)C2(CCCCC2)[C@@H]2CCCC[C@@H]2N3)c1	?	0	0	?	0	0
C=C1C=C(C(F)F)n2ncc(C(=O)NCc3ccc(OC)cc3)c2N1	11.2µM	0	-	?	-	0
COc1ccc(N2C3=C(CC4=C2CC(C)(C)CC4=O)C(=O)CC(C)(C)C3)cc1	4.6µM	?	16µM	3.3µM	0	16µM
CCc1cc(-c2nnn(CCC3COCCO3)c2CC)ccc1-c1cn(Cc2ccccc2)nn1 (centres undefined)	16µM	?	?	21µM	?	0
CCOc1ccc(NC(=O)CN(C)C(=O)/C=C/c2ccco2)cc1OCC	0	0	0	0	0	0
Cc1ccc(-c2cc(-c3ccccc3)no2)c(O)c1	0	0	0	0	0	0
CCOC(=O)c1c(-c2ccccc2)nc2ccc(Cl)cn12	?	0	0	16µM	0	0
CCOc1cc(S(=O)(=O)N2CCC(Cc3ccccc3)CC2)c(OCC)cc1-n1cnnn1	0	?	0	0	0	0
Cc1ccc(F)c(Oc2cc(NN3CCCCC3)c([N+](=O)[O-])cc2[N+](=O)[O-])c1	?	0	0	?	0	0

Screening data (PubChem BioAssay)
